# Measurements taken from the supplement of paper PMC6135742.
# Where a name gives a salt, the structure may show the parent alone. The full ranking holds about 2,600 compounds; the median of “MBP+ mature oligodendrocyte number relative to DMSO vehicle control” is about -0.34, and the highest 2% start at about 13. The entries come from a sample that favours the highest values as a whole.
# System: jimpy (Plp1 jimpy) mouse iPSC-derived oligodendrocyte progenitor cells
# Experiment: MBP+ mature oligodendrocyte number relative to DMSO vehicle control (SDs above negative control mean); higher = more surviving jimpy oligodendrocytes (rescue)
# Conditions: 10 µM; 3 days
# Protocol: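 Primary phenotypic screen of >3,000 bioactive compounds (Selleck L1700 and Sigma LO1280 libraries) at a single dose of 10 µM. Compounds were added to jimpy (Plp1 mutant) mouse iPSC-derived OPCs at the start of thyroid hormone-induced oligodendrocyte differentiation, one well per compound in 384-well plates. After 3 days cells were stained for MBP, Sox10 and DAPI and imaged with an Operetta system. MBP+ oligodendrocyte number and total cell number were expressed as the number of SDs above the mean of the DMSO negative control on the same plate (n=16 control wells per plate). Hits were defined as >=4 SD for oligodendrocytes and >=2 SD for total cells.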
row,Compound,MBP+ mature oligodendrocyte number
1,Cc1ccc2c(c1)C1(CCN(CCc3nc(-c4ccccc4)oc3C)CC1)OC(=O)N2,-2.6
2,CO[C@H]1CC[C@@H](O[C@H]2C[C@H]([C@]3(C)CC[C@]4(C[C@H](O)[C@@H](C)[C@@H]([C@@H](C)/C=C(\C)C(=O)[C@H](C)C[C@H](C)C(=O)O)O4)O3)O[C@]3(O[C@@H]([C@H]4O[C@@](O)(CO)[C@H](C)C[C@@H]4C)C[C@@H]3C)[C@@H]2C)O[C@@H]1C [Nanchangmycin],< -6.7
3,N[C@]1(C(=O)O)CC[C@H](C(=O)O)C1 (racemic) [trans-(±)-ACPD],0.981
4,NC(=O)c1ccc(OCC(O)CN2CC=C(c3ccc(F)cc3)CC2)cc1 (stereo not given),13.9
5,CCS(=O)(=O)Nc1cccc(C(=C2CCCCC2)c2cnc[nH]2)c1,2.51
6,CN1CC[C@]2(CCN3CCc4c(oc5ccccc45)[C@@H]3C2)N(C)C1=O,1.72
7,"COc1ccc2[nH]c3c(c2c1)CCNC3 [6-Methoxy-1,2,3,4-tetrahydro-9H-pyrido[3,4b] indole]",-0.315
8,"C[N+]1(C)[C@@H]2CC(OC(=O)[C@H](CO)c3ccccc3)C[C@H]1[C@@H]1O[C@@H]12 (single isomer, unassigned; (-)) [(-)-Scopolamine methyl nitrate]",0.539
9,CC(=O)OCC1=C(C(=O)[O-])N2C(=O)[C@@H](NC(=O)CCC[C@@H](N)C(=O)[O-])[C@H]2SC1.[Zn+2] [Cephalosporin C zinc salt],-0.943
10,"COc1ccc2c(c1OC)C(=O)OC2C1c2cc3c(cc2CCN1C)OCO3 (single isomer, unassigned; (+)) [(+)-Hydrastine]",1.13
11,"CC(N)Cc1cccc(C(F)(F)F)c1 (single isomer, unassigned; (+)) [(+)-Norfenfluramine hydrochloride]",0.753
12,"CN1CC[C@@]2(C)c3cc(O)ccc3N(C)C12 (single isomer, unassigned; (-)) [(-)-Eseroline fumarate]",-1.28
13,"CCCC[N+]1(C)[C@@H]2C[C@@H](OC(=O)[C@H](CO)c3ccccc3)C[C@H]1[C@@H]1O[C@@H]12 (single isomer, unassigned; (-)) [(-)-Scopolamine,n-Butyl-, bromide]",-0.925
14,OC1CCCCC1N1CCC(c2ccccc2)CC1 (racemic) [(±)-Vesamicol hydrochloride],15.7
15,CC(C)Oc1cccnc1N(C)C1CCN(Cc2ccccc2)CC1,19.1
